Assay outcomes deposited in PubChem BioAssay by National Center for Advancing Translational Sciences (NCATS).
Rab9 promoter act = qHTS Assay for Rab9 Promoter Activators; Huh7 Rab9 promoter-luciferase reporter, luminescence, 24 h; Potency, µM (top dose mostly 9.22 µM), inactives show top-dose activation, negative = inhibition, most hits filed as activators; hit rate 2.8% among 320,000; also: % of control where 0% means no effect; nearly all actives have a fitted effect of over 60% in size
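Huh7 cells stably carrying a Rab9 promoter-luciferase reporter, 1500 cells per well in OP-MEM I with 10% FBS, treated with compound 24 hours at 37C. Luciferase activity read by luminescence after 10 minutes with Amplite reagent.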
NPC1 promoter act = qHTS Assay for NPC1 Promoter Activators. Potency, µM (titrated, usually from 9.22 µM), without a hit: at the highest dose activation, most hits filed as activators. hit rate 2.4% among 320,000. Huh7 NPC1 promoter luciferase reporter, 24 h; also: % of control where 0% means no effect; nearly all actives have a fitted effect of over 60% in size
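NPC1 promoter–luciferase Huh7 cells; 24 h compound; luminescence.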
Luc counter = Counterscreen for Luciferase (Kinase-Glo TM) Inhibition. Luciferin 4-monooxygenase (Photuris pensylvanica), Q27757. Kinase-Glo luciferase, ATP luminescence, 8 min. Potency, µM (doses to about 38.3 µM), for inactives: at the highest dose activity change, negative = inhibition, hits mostly inhibitors. hit rate 0.28% among 200,000. AID 1379, 2008; also: % is scaled to controls: 0 for no effect and ±100 for the full control effect; nearly all actives have a fitted effect of over 60% in size
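Substrate mix (final 50 mM imidazole pH 7.2, 50 mM KCl, 7 mM MgCl2, 10 uM ATP, 0.01% Tween 20, 0.05% BSA) plus pin-tool compound, then Kinase-Glo detection mix; 8 min ambient, luminescence read.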
ELG1 genotoxic = qHTS screen for small molecules that induce genotoxicity in human embryonic kidney (HEK293T) cells expressing luciferase-tagged ELG1 | HEK293T ELG1-luciferase reporter, luminescence, 16 h | Potency, µM (doses to about 46 µM), without a hit: at the top dose activity change, positive = activation, usual class: activators | hit rate 1.3% among 330,000 | AID 504466, 2011; also: % of control where 0% means no effect; nearly all actives have a fitted effect of over 60% in size
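HEK293T cells expressing luciferase-tagged ELG1 were exposed to compound or DMSO vehicle for 16 hr at 37 °C and 5% CO2. Luciferase activity was then measured with ONE-Glo after 30 min at room temperature.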
FLuc modulator = qHTS profiling assay for firefly luciferase inhibitor/activator using purifed enzyme and Km concentrations of substrates (counterscreen for miR-21 project); hit rate 6.9% among 360,000; purified FLuc, Km substrates, luminescence inhibition; Luciferin 4-monooxygenase (Photinus pyralis), P08659; AID 588342, 2011; Potency, µM (top dose mostly 57.5 µM), without a hit: top-dose activity change, negative = inhibition, actives largely listed as inhibitors;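 also: plate controls were vehicle for no effect and reference inhibitor for full effect; nearly all actives have a fitted effect of over 55% in size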
Target sequence (P08659 whole entry, looked up): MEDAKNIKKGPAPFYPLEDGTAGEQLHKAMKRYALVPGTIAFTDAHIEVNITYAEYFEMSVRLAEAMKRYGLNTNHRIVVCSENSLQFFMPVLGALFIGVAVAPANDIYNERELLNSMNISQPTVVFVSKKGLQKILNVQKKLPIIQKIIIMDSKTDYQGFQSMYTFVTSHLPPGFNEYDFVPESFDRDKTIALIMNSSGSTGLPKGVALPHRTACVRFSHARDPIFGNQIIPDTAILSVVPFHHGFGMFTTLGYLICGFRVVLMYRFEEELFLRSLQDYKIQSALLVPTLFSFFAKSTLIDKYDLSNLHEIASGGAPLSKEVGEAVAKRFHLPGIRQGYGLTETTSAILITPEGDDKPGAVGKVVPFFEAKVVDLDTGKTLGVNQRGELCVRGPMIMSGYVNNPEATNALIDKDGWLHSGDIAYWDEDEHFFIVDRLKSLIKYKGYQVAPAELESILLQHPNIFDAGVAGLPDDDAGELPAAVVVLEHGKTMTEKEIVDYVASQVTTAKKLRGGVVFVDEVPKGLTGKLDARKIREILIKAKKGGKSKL
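Biochemical qHTS of compounds, final roughly 60 µM downward over six points, against 10 nM purified firefly luciferase using Km concentrations of substrates (10 uM D-luciferin, 10 uM ATP) in Tris acetate pH 7.5 buffer; luminescence output.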
SMN2 splice enh = qHTS Assay for Enhancers of SMN2 Splice Variant Expression. HEK293 SMN2-luciferase splicing reporter, luminescence, 30-36 h. Potency, µM (titrated, usually from 46.1 µM), without a hit: at the top dose activity change, positive = activation, actives largely listed as activators. hit rate 2.8% among 210,000; also: % of control where 0% means no effect; nearly all actives have a fitted effect of over 55% in size
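HEK293 cells carry an SMN2 minigene-luciferase reporter in which exon 7 inclusion puts luciferase in frame. Cells were seeded at 2000 cells/well, attached for 10-12 hours, then exposed to compounds for 30-36 hours at 37C before ONE-Glo luminescence.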
* marks the source's active call; other numbers are inactive results; ? = inconclusive; · = no result given; [ ] = dose if it differs, or a comment. A selection: hits, their analogues and other compounds. The true share with any hit is near 7.4%. Calls follow the shape of the dose curve; as a rule, active = well fitted curve in the direction sought with a large enough effect; inconclusive = small, poorly fitted or top-dose-only effect, or another doubt; inactive = no such curve, though single readings can be large; an effect the other way counts as inactive or inconclusive. Potency is read from the fitted curve at half-maximal effect.

SMILES | Rab9 promoter act | NPC1 promoter act | Luc counter | ELG1 genotoxic | FLuc modulator | SMN2 splice enh
COc1cccc2cc(C(=O)NCCc3ccccc3)c(=O)oc12 | 5% | 5% | · | ? | 11µM* | ·
O=C(COC(=O)c1cc(=O)[nH]c2ccccc12)Nc1ccc(F)cc1 | · | · | · | 0% | · | ·
Cc1ccc(/C(N)=N/OC(=O)CSc2ccccc2)cc1 | 3.5µM* | 2.5µM* | -2% | ? | 1.7µM* | 11µM*
CC1=NN(c2ccccc2)C(=O)/C1=C/c1cccs1 | -2% | 9% | -1% | 17% | 8.5µM* | 3%
COc1ccc(-c2nc3ccccc3s2)cc1O | 5% | ? | -30% | 0.65µM* | 0.15µM* | -46%
O=C(Nc1nc(-c2cccs2)c(C(=O)C(F)(F)F)s1)c1ccccc1 | -11% | 0% | -2% | -1% | 17µM* | -92%
O=C(NCCc1cccs1)C1CC(c2ccc([N+](=O)[O-])cc2)=NO1 (configuration not stated) | 2.5µM* | 3.5µM* | -2% | ? | 13µM* | ?
CCOC(=O)c1c(NC(=O)c2cc(C)oc2C)sc(C(=O)Nc2ccc(Cl)cc2)c1C | 29% | 23% | -2% | 14% | 17µM* | -2%
N#Cc1cc2c(nc1SCC(N)=O)CCCCC2 | 3.2µM* | 4µM* | -1% | ? | -14% | 25µM*
COc1ccc2c(c1)C(=O)CC(c1ccc3c(c1)OCCO3)O2 (configuration not stated) | ? | ? | · | 15% | 21µM* | ·
CCCN(Cc1ccc(C)cc1)C(=O)c1ccc(CNS(=O)(=O)c2ccc(C(C)=O)cc2)cc1 | ? | ? | · | 1% | 21µM* | ·
CCOC(=O)Cc1csc(NC(=O)c2sc3nc4ccc(C)cc4cc3c2N)n1 | 11% | 3% | -2% | ? | ? | 13%
CC(C)[C@H](NC(=O)[C@@H]1CSC2c3ccccc3C(=O)N21)C(=O)NCc1ccncc1 (some centres not stated) | 4% | -2% | · | -1% | 1% | ·
COc1ccc(OCc2ccc(-c3nc(C#N)c(N4CCC(C)CC4)o3)o2)cc1 | · | · | · | · | -7% | ·
CCCNC(=O)OCCC12CC3CC(CC(C3)C1)C2 | 17% | 16% | -2% | ? | 12µM* | 7%
CCOC(=O)C1=C(C)NC(C)=C(C(=O)OCC)C1C(=O)OCC(=O)NCc1ccccc1OC | · | · | · | -1% | · | ·
Cc1ccc2c(c1)N[C@H](c1ccc(C(=O)O)cc1)c1cccn1-2 | · | · | -6%[7.66 µM] | · | · | -30%[9.22 µM]
COc1ccc(C(=O)C2CCCN(Cc3ccc(C#CCCO)cc3)C2)cc1F (configuration not stated) | -9% | 3% | 0% | -6% | -1% | ·
CN(Cc1ccccc1)C(=O)Nc1ccc2c(c1)N(C)C(=O)c1ccccc1S2 | · | · | · | · | 1% | ·
CN(C)c1ccc(N=Nc2ccccc2C(=O)OCC(=O)NC2CCCC2)cc1 | 25% | 11% | · | 2% | 2.7µM* | ·
Cc1ccc(-n2nc(-c3ccc(N)cc3)cc2N)cc1 | ? | ? | 4% | ? | 19µM* | 11µM*
CN(C)c1ccc(N=Nc2ccccc2C(=O)OCC(=O)N(C)C2CCCCC2)cc1 | ? | 26% | -3% | 0% | 1.1µM* | ?
O=C(N/N=C/c1cccc(F)c1)c1ccc(Cl)cc1 | 3.2µM* | 4µM* | -2% | ? | 2.4µM* | 16µM*
CN(C)C(=O)c1cc(C(=O)c2ccc(Cl)cc2Cl)c[nH]1 | ? | ? | · | 15% | 15µM* | ·
Nc1nc(-c2ccc(F)cc2)cs1 | ? | 13% | 1% | ? | ? | -3%
SMILES | Rab9 promoter act | NPC1 promoter act | Luc counter | ELG1 genotoxic | FLuc modulator | SMN2 splice enh
O=C(c1ccc(OC2CCN(Cc3ccccn3)CC2)cc1)N1CCCCO1 | 2% | -1% | · | 7% | -1% | ·
N#CC1(c2nc3ccccc3[nH]2)CC1c1ccc2c(c1)OCO2 (configuration not stated) | 0% | 1% | 0% | 3% | 19µM* | 11%
COc1cc(CO)ccc1OCc1ccc(Cl)nc1 | 3.2µM* | 2.5µM* | · | 16µM* | 12µM* | ·
CC(=O)Nc1ccc(-c2csc(NCc3ccccc3)n2)cc1 | ? | 22% | 6% | ? | 19µM* | 17%
O=C(N/N=C/c1ccc(-c2ccccc2[N+](=O)[O-])o1)c1cccnc1 | 1% | 14% | 1% | 0% | ? | 6%
Cc1ccc(CSCC(=O)Nc2ccc3c(c2)OCO3)cc1 | 0% | 11% | 1% | -1% | -16% | 7%
COc1ccc(/C=C2\Oc3cc(OCC(=O)N4CCC[C@H]4CO)ccc3C2=O)c(OC)c1 | 2% | -4% | · | 4% | 13µM* | ·
COc1cc(Cl)c(C)cc1NC(=O)CSc1nc2c(c(=O)[nH]1)CCCC2 | · | · | · | · | 2% | ·
COc1ccc(Nc2nc(-c3ccccc3F)nc3ccccc23)cc1OC | 0% | -4% | · | -10% | 27µM* | ·
Cc1cc(=O)[nH]c2nnc(SCC(N)=O)n12 | · | · | · | · | 0% | ·
COc1ccc(N/N=C(/Oc2ccc([N+](=O)[O-])cc2)C(C)=O)cc1 | -1% | -6% | -2% | 6% | 1% | -9%
O=C1N=C(N2CCOCC2)S/C1=C\c1cccnc1 | -3% | -3% | -4% | 0% | -2% | -4%
CN(CC(=O)Nc1ccc(Cl)c(Cl)c1)CC(=O)Nc1ccc2c(c1)OCO2 | 2% | 0% | · | 2% | -11% | ·
COc1ccc2[nH]cc(CCN=C(NC(=O)c3ccccc3F)Nc3nc(C)cc(C)n3)c2c1 | · | · | · | · | 1% | 35µM*
CC(C)(Oc1ccc(CCNC(=O)c2ccc(-c3ccc(Cl)cc3)o2)cc1)C(=O)O | 1% | -2% | 5% | -6% | 24µM* | -6%
